According to PubChem BioAssay (Tox21):
Values joined by “and” are separate entries in the source; they are usually repeats but may differ in a detail not shown here. Equal values may be shown once. Inconclusive results are not listed. Entries that show only a call come without a potency. Some compounds were tested as several samples or in several runs, with calls that do not always agree. Active and inactive are the calls of the source. Calls come from the whole dose curve; as a rule, active = well fitted curve in the direction sought with a large enough effect in the repeat runs; inconclusive = weak or mixed curves; inactive = no such curve, though single readings can be large; an effect the other way counts as inactive or inconclusive.

Legend:
[1] = qHTS RealTime-Glo MT Cell Viability Assay in HepG2 cells - 40 hour (AID 1224870); note: nearly all actives have a fitted effect of over 50% in size
Method in brief: (§1)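 HepG2 cells mixed with RealTime-Glo MT reagents (NanoLuc plus cell-permeant prosubstrate) were seeded at 600 cells/well, incubated 5 h at 37 C/5% CO2, then pinned with compounds in DMSO; nonlytic luminescence tracked viability during 40 h treatment.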

[2] = A CellTox Green Cytotoxicity Assay to monitor cytotoxicity in HEK293 cells - 40 hour (AID 1224871); note: nearly all actives have a fitted effect of over 45% in size; note: potency is the fitted concentration of half-maximal effect
Method in brief: (§2)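 Fluorescence intensity, read at 0, 8, 16, 24, 32 and 40 h of compound treatment, reflected dye binding to DNA of dead HEK293 cells; compounds (23 nL, DMSO) were added 5 h after plating cells with reagent.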

[3] = qHTS RealTime-Glo MT Cell Viability Assay in HEK293 cells - 16 hour (AID 1224872); note: top concentration of the series differs between compounds; nearly all actives have a fitted effect of over 50% in size
Method in brief: (§3)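 Reads taken at 0, 8, 16, 24, 32 and 40 h from the same wells. HEK293 cells (600/well) carried RealTime-Glo reagents from seeding, with compound added after a 5 h settle at 37 C.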

[4] = qHTS RealTime-Glo MT Cell Viability Assay in HepG2 cells - 8 hour (AID 1224873); note: nearly all actives have a fitted effect of over 55% in size
Method in brief: as §1

[5] = qHTS RealTime-Glo MT Cell Viability Assay in HEK293 cells - 40 hour (AID 1224874); conditions: RealTime-Glo luminescence; max response: stronger effect = lower value; note: nearly all actives have a fitted effect of over 50% in size
Method in brief: (§4)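 Viable HEK293 cells reduce a cell-permeant prosubstrate; the product diffuses out and is consumed by NanoLuc in the medium to give light. Compounds went in after a 5 h incubation and plates were read over the treatment course.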

[6] = A CellTox Green Cytotoxicity Assay to monitor cytotoxicity in HEK293 cells - 24 hour (AID 1224875); note: nearly all actives have a fitted effect of over 45% in size; note: potency is the fitted concentration of half-maximal effect
Method in brief: as §2

[7] = A CellTox Green Cytotoxicity Assay to monitor cytotoxicity in HepG2 cells - 16 hour (AID 1224876); note: nearly all actives have a fitted effect of over 45% in size; note: potency is the fitted concentration of half-maximal effect
Method in brief: (§5)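 Using 1536-well format, dye-containing HepG2 suspension was seeded, allowed 5 h at 37 C/5% CO2, dosed by pintool with compounds, positive and negative controls, and imaged for fluorescence across 40 h.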

[8] = qHTS RealTime-Glo MT Cell Viability Assay in HepG2 cells - 32 hour (AID 1224877); note: nearly all actives have a fitted effect of over 55% in size
Method in brief: (§6)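 HepG2 suspension premixed with RealTime-Glo reagents is plated at 600 cells per well and left 5 h at 37 C/5% CO2. Compounds in DMSO then go in, and bioluminescence reflecting viable cell number is recorded over 40 h.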

[9] = A CellTox Green Cytotoxicity Assay to monitor cytotoxicity in HepG2 cells - 24 hour (AID 1224878); note: nearly all actives have a fitted effect of over 45% in size; note: potency is the fitted concentration of half-maximal effect
Method in brief: as §5

[10] = A CellTox Green Cytotoxicity Assay to monitor cytotoxicity in HepG2 cells - 40 hour (AID 1224879); note: nearly all actives have a fitted effect of over 40% in size; note: potency is the fitted concentration of half-maximal effect
Method in brief: as §5

[11] = qHTS RealTime-Glo MT Cell Viability Assay in HEK293 cells - 0 hour (AID 1224880)
Method in brief: as §4

[12] = A CellTox Green Cytotoxicity Assay to monitor cytotoxicity in HEK293 cells - 32 hour (AID 1224881); note: nearly all actives have a fitted effect of over 40% in size; note: potency is the fitted concentration of half-maximal effect
Method in brief: as §2

[13] = A CellTox Green Cytotoxicity Assay to monitor cytotoxicity in HepG2 cells - 0 hour (AID 1224882); note: nearly all actives have a fitted effect of over 35% in size
Method in brief: as §5

[14] = A CellTox Green Cytotoxicity Assay to monitor cytotoxicity in HepG2 cells - 32 hour (AID 1224883); note: nearly all actives have a fitted effect of over 50% in size; note: potency is the fitted concentration of half-maximal effect
Method in brief: as §5

[15] = A CellTox Green Cytotoxicity Assay to monitor cytotoxicity in HEK293 cells - 8 hour (AID 1224884); note: nearly all actives have a fitted effect of over 35% in size
Method in brief: as §2

[16] = qHTS RealTime-Glo MT Cell Viability Assay in HepG2 cells - 16 hour (AID 1224885); note: nearly all actives have a fitted effect of over 50% in size
Method in brief: as §6

[17] = qHTS RealTime-Glo MT Cell Viability Assay in HEK293 cells - 24 hour (AID 1224886)
Method in brief: as §3

[18] = qHTS RealTime-Glo MT Cell Viability Assay in HEK293 cells - 8 hour (AID 1224887)
Method in brief: as §4

[19] = A CellTox Green Cytotoxicity Assay to monitor cytotoxicity in HEK293 cells - 16 hour (AID 1224888); note: nearly all actives have a fitted effect of over 35% in size
Method in brief: as §2

[20] = qHTS RealTime-Glo MT Cell Viability Assay in HepG2 cells - 0 hour (AID 1224889); note: nearly all actives have a fitted effect of over 50% in size; note: potency is the fitted concentration of half-maximal effect
Method in brief: as §6

Structure (SMILES) | Potency [1] | Potency [2] | Potency [3] | Potency [4] | max response [5] | Potency [6] | Potency [7] | Potency [8] | Potency [9] | Potency [10] | Potency [11] | Potency [12] | Potency [13] | Potency [14] | Potency [15] | Potency [16] | Potency [17] | Potency [18] | Potency [19] | Potency [20]
CC(C)NC(C)C | inactive | inactive | inactive | inactive | 17.8% (inactive) and 3.33% (inactive) | inactive | inactive | inactive | inactive | inactive | inactive | inactive | inactive | inactive | inactive | inactive | inactive | inactive | inactive | inactive
O=C1C=CC(=O)C=C1 | inactive | inactive | inactive | inactive | 13.4% (inactive) | inactive | inactive | inactive |  | inactive | inactive | inactive | inactive | inactive | inactive | inactive | inactive | inactive | inactive | inactive
c1cc(OCC2CO2)ccc1Cc1ccc(OCC2CO2)cc1 (stereo not drawn) | inactive | inactive | inactive | inactive | -28.4% (inactive) | inactive | inactive | inactive | inactive | inactive | inactive | inactive | inactive | inactive | inactive | inactive | inactive | inactive | inactive | inactive
C[C@]12CCC(=O)C(O)=C1CC[C@@H]1[C@@H]2CC[C@]2(C)C(=O)CC[C@@H]12 | inactive | inactive | inactive | inactive | -15.6% (inactive) | inactive | inactive | inactive | inactive | inactive |  | inactive | inactive | inactive | inactive | inactive | inactive | inactive | inactive | 21.9 µM (active) and inactive
Cc1ccc(OP(=O)(Oc2ccc(C)cc2)Oc2ccc(C)cc2)cc1 | inactive | inactive | inactive | inactive | -19.7% (inactive) | inactive | inactive | inactive | inactive | 4.36 µM (active) and inactive |  | inactive | inactive | 4.89 µM (active) and inactive | inactive | inactive | inactive | inactive | inactive | inactive
CCC(CC)Nc1c([N+](=O)[O-])cc(C)c(C)c1[N+](=O)[O-] | inactive | inactive | inactive | inactive | 7.22% (inactive) | inactive | inactive | inactive | inactive | inactive | inactive | inactive | inactive | inactive | inactive | inactive | inactive | inactive | inactive | inactive
Cc1cc(Cl)ccc1OCCCC(=O)O | inactive | inactive | inactive | inactive | 5.09% (inactive) and 8.04% (inactive) | inactive | inactive | inactive | inactive | inactive | inactive | inactive | inactive | inactive | inactive | inactive | inactive | inactive | inactive | inactive
Oc1cc(Cl)c(Cl)cc1Cl | inactive | inactive | inactive | inactive | -18.2% (inactive) and -12.4% (inactive) | inactive | inactive | inactive | inactive | inactive |  | inactive | inactive | inactive | inactive | inactive | inactive |  | inactive | inactive
Nc1ccc(-c2ccc(N)c(N)c2)cc1N | inactive | inactive | inactive | inactive | 10% (inactive) | inactive | inactive | inactive | inactive | inactive | inactive | inactive | inactive | inactive | inactive | inactive | inactive | inactive | inactive | inactive
CCC(C)(C)c1ccc(O)cc1 | inactive | 49.5 µM (active) and 43.6 µM (active) | inactive | inactive | -5.76% (inactive) and -0.143% (inactive) | 49.5 µM (active) and 49 µM (active) | 44.1 µM (active) and 43.6 µM (active) | inactive | 49.5 µM (active) and 43.6 µM (active) and 23.9 µM (active) | 44.1 µM (active) and 38.9 µM (active) and 21.3 µM (active) | inactive | 49.5 µM (active) and 43.6 µM (active) | inactive | 44.1 µM (active) and 38.9 µM (active) and 21.3 µM (active) | inactive | inactive | inactive | inactive |  | inactive
c1nc[nH]n1 | inactive | inactive | inactive | inactive | -1.48% (inactive) and 17.9% (inactive) | inactive | inactive | inactive |  | inactive | inactive | inactive | inactive | inactive | inactive | inactive | inactive | inactive | inactive | inactive
